Our source for the growth inhibition values is PubChem BioAssay (NCI).

The panel holds about 79,000 compounds, 15% with a hit somewhere; the sample as a whole holds those more often. A number with no mark means an inactive call. Activity calls are given as the source filed them. Rule as the data show it: active = growth inhibition above about 70%; inactive = the rest.

Assay [1] in a line: NCI Yeast Anticancer Drug Screen. Data for the rad50 strain (AID 155).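 Also: 0% = growth of vehicle-only cultures of the same strain.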 The conditions noted are these: S. cerevisiae rad50 strain growth inhibition, hits give high values. In short, it runs like this:
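Compounds were tested on a yeast strain with an engineered DNA damage repair alteration; the reported value is growth inhibition normalised to vehicle treatment.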

Assay [2] in a line: NCI Yeast Anticancer Drug Screen. Data for the mec2-1 strain (AID 157). Conditions: S. cerevisiae mec2-1 strain, hits give high values. In short, it runs like this:
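Mutant yeast (mec2-1) grown with compound; growth inhibition relative to vehicle control reported.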

The nature of assay [3]: NCI Yeast Anticancer Drug Screen. Data for the sgs1 mgt1 strain (AID 161).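 Also: 0% = growth of cultures given vehicle only.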 Conditions: S. cerevisiae sgs1 mgt1 strain, hits give high values. In short, it runs like this:
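Percent growth inhibition was derived by comparing compound-exposed mutant yeast with vehicle-exposed cultures. The strain carries alterations in DNA damage repair.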

A short description of assay [4]: NCI Yeast Anticancer Drug Screen. Data for the cln2 rad14 strain (AID 165).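 Also: 0% = growth equal to vehicle treated cultures.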 Conditions: S. cerevisiae cln2 rad14 strain, hits give high values. In a few lines:
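Readout is yeast growth inhibition versus vehicle-treated controls, using a strain with cln2 and rad14 alterations exposed to compound.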

Assay [5] is described as follows: NCI Yeast Anticancer Drug Screen. Data for the bub3 strain (AID 167). Conditions: S. cerevisiae bub3 mutant strain, hits give high values. In short, it runs like this: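 Growth of a checkpoint-deficient yeast mutant is measured after compound exposure. Values represent inhibition relative to vehicle.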
Assay [6] can be described thus: NCI Yeast Anticancer Drug Screen. Data for the mlh1 rad18 strain (AID 175). The conditions noted are these: S. cerevisiae mlh1 rad18 strain growth inhibition, hits give high values. In a few lines: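 Genetically defined yeast (DNA repair-deficient) exposed to compounds; growth inhibition determined relative to vehicle.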
Setting [7] is: at 5.0 µM (retest, dose inferred, filed as 0.5).
[8] abbreviates: at 50.0 µM (retest, dose inferred, filed as 5.0).

As to `O=C(NCCCCCN1CCC2(CCCCC2)CC1)C(c1ccccc1)C1CCCCC1` (configuration not stated), the growth inhibition was -1% in assay [1] (setting [7]); 99% (active) in assay [1] (setting [8]); 99.6% (active) in assay [1] (at 50.0 µM); -12% in assay [2] (setting [7]); 98% (active) in assay [2] (setting [8]); 99.6% (active) in assay [2] (at 50.0 µM). Further, the growth inhibition in assay [3] (setting [7]) was 0%; in assay [3] (setting [8]), 97% (active); in assay [3] (at 50.0 µM) it was 99.7% (active); in assay [4] (setting [7]), 5%; in assay [4] (setting [8]), 99% (active); in assay [4] (at 50.0 µM), 99.2% (active). In addition, the growth inhibition in assay [5] (setting [7]) is -15%; in assay [5] (setting [8]), 100% (active); in assay [5] (at 50.0 µM), 99.6% (active); in assay [6] (setting [7]), 0%; in assay [6] (setting [8]), 99% (active); in assay [6] (at 50.0 µM) it was 99.7% (active).

As to `COc1cccc(C(c2cc3c(cc2O)OCO3)N2CCCC2)c1O` (configuration not stated), the growth inhibition in assay [1] (setting [7]) was 0%; in assay [1] (setting [8]), 52%; in assay [1] (at 50.0 µM), 48.2%; in assay [2] (setting [7]) it was 1%; in assay [2] (setting [8]), 44%; in assay [2] (at 50.0 µM), 46.5%. Also, the growth inhibition in assay [3] (setting [7]) is -5%; in assay [3] (setting [8]), 48%; in assay [3] (at 50.0 µM), 61.1%; in assay [4] (setting [7]), -6%; in assay [4] (setting [8]) it was 24%; in assay [4] (at 50.0 µM), 7.85%. In addition, the growth inhibition in assay [5] (setting [7]) is 6%; in assay [5] (setting [8]), 47%; in assay [5] (at 50.0 µM) it was 41.2%; in assay [6] (setting [7]), -1%; in assay [6] (setting [8]), 62%; in assay [6] (at 50.0 µM) it was 77% (active).

In the case of `C[C@]12CC[C@H](O)C[C@@H]1CC[C@@H]1[C@@H]2CC[C@]2(C)[C@@H](c3cc(C(F)(F)F)n[nH]3)CC[C@@H]12`, the growth inhibition was 12% in assay [1] (setting [7]); 94% (active) in assay [1] (setting [8]); 89.8% (active) in assay [1] (at 50.0 µM); 3% in assay [2] (setting [7]); 86% (active) in assay [2] (setting [8]); 61.6% in assay [2] (at 50.0 µM). Moreover, the growth inhibition in assay [3] (setting [7]) was 10%; in assay [3] (setting [8]) it was 90% (active); in assay [3] (at 50.0 µM), 63%; in assay [4] (setting [7]) it was 7%; in assay [4] (setting [8]), 92% (active); in assay [4] (at 50.0 µM), 68.9%. Besides, the growth inhibition in assay [5] (setting [7]) was -3%; in assay [5] (setting [8]), 85% (active); in assay [5] (at 50.0 µM), 84.3% (active); in assay [6] (setting [7]), 12%; in assay [6] (setting [8]), 96% (active); in assay [6] (at 50.0 µM) it was 88.7% (active).

Take `CC(C)C(CC(C)(C)C)OC(=O)Nc1cccc2ccccc12` (configuration not stated): the growth inhibition in assay [1] (setting [7]) was 0%; in assay [1] (setting [8]), 96% (active); in assay [1] (at 50.0 µM) it was 13.1%; in assay [2] (setting [7]) it was -1%; in assay [2] (setting [8]), 98% (active); in assay [2] (at 50.0 µM) it was 26.4%. For the same compound, the growth inhibition was 0% in assay [3] (setting [7]); 97% (active) in assay [3] (setting [8]); 61.8% in assay [3] (at 50.0 µM); -17% in assay [4] (setting [7]); 95% (active) in assay [4] (setting [8]); 6.15% in assay [4] (at 50.0 µM). For the same compound, the growth inhibition in assay [5] (setting [7]) was 11%; in assay [5] (setting [8]), 96% (active); in assay [5] (at 50.0 µM), 61.1%; in assay [6] (setting [7]), -3%; in assay [6] (setting [8]), 97% (active); in assay [6] (at 50.0 µM) it was 58.1%.

Regarding `O=C(c1ccccc1)c1ccc(Br)cc1O`, the growth inhibition in assay [1] (setting [7]) was -3%; in assay [1] (setting [8]), 21%; in assay [1] (at 50.0 µM), 57%; in assay [2] (setting [7]) it was -9%; in assay [2] (setting [8]), 12%; in assay [2] (at 50.0 µM), 21.9%. Besides, the growth inhibition in assay [3] (setting [7]) is -4%; in assay [3] (setting [8]) it was 33%; in assay [3] (at 50.0 µM) it was 31.8%; in assay [4] (setting [7]), -5%; in assay [4] (setting [8]), 9%; in assay [4] (at 50.0 µM), 28.1%. Besides, the growth inhibition in assay [5] (setting [7]) was -12%; in assay [5] (setting [8]) it was -11%; in assay [5] (at 50.0 µM), 38.1%; in assay [6] (setting [7]) it was 1%; in assay [6] (setting [8]) it was 8%; in assay [6] (at 50.0 µM) it was 68.8%.

Turning to `CC(=O)Nc1ccc(/C=N\NC(=O)c2ccco2)cc1`, the growth inhibition in assay [1] (setting [7]) is -5%; in assay [1] (setting [8]), 4%; in assay [1] (at 50.0 µM), -7.6%; in assay [2] (setting [7]), -10%; in assay [2] (setting [8]), -7%; in assay [2] (at 50.0 µM) it was -2.6%. For the same compound, the growth inhibition in assay [3] (setting [7]) is -4%; in assay [3] (setting [8]), 5%; in assay [3] (at 50.0 µM), -1.1%; in assay [4] (setting [7]) it was -13%; in assay [4] (setting [8]), 1%; in assay [4] (at 50.0 µM), -3.1%. Also, the growth inhibition in assay [5] (setting [7]) was -8%; in assay [5] (setting [8]), -12%; in assay [5] (at 50.0 µM) it was -8.45%; in assay [6] (setting [7]) it was -2%; in assay [6] (setting [8]), -12%; in assay [6] (at 50.0 µM) it was 0.4%.

Take `Clc1ccc(C2=NCON=C2c2ccc(Cl)cc2)cc1`: the growth inhibition is 17% in assay [1] (setting [7]); 97% (active) in assay [1] (setting [8]); 87.9% (active) in assay [1] (at 50.0 µM); 7% in assay [2] (setting [7]); 99% (active) in assay [2] (setting [8]); 90.5% (active) in assay [2] (at 50.0 µM). The growth inhibition in assay [3] (setting [7]) was 10%; in assay [3] (setting [8]) it was 99% (active); in assay [3] (at 50.0 µM) it was 91% (active); in assay [4] (setting [7]) it was 9%; in assay [4] (setting [8]) it was 98% (active); in assay [4] (at 50.0 µM) it was 89.5% (active). In addition, the growth inhibition is 20% in assay [5] (setting [7]); 99% (active) in assay [5] (setting [8]); 90.8% (active) in assay [5] (at 50.0 µM); 7% in assay [6] (setting [7]); 97% (active) in assay [6] (setting [8]); -18.7% in assay [6] (at 50.0 µM).

As for `Cc1ccc(Cc2n[nH]c(=O)[nH]2)cc1`, the growth inhibition in assay [1] (setting [7]) is 32%; in assay [1] (setting [8]) it was 35%; in assay [1] (at 50.0 µM), -28.9%; in assay [2] (setting [7]) it was 18%; in assay [2] (setting [8]), 14%; in assay [2] (at 50.0 µM), -45.1%. Also, the growth inhibition in assay [3] (setting [7]) was 30%; in assay [3] (setting [8]), 33%; in assay [3] (at 50.0 µM), -35.7%; in assay [4] (setting [7]) it was 17%; in assay [4] (setting [8]) it was 30%; in assay [4] (at 50.0 µM), -2.5%. In addition, the growth inhibition in assay [5] (setting [7]) was 26%; in assay [5] (setting [8]), 22%; in assay [5] (at 50.0 µM), -26.3%; in assay [6] (setting [7]), 45%; in assay [6] (setting [8]), 52%; in assay [6] (at 50.0 µM), -31.6%.

Consider `Cc1ccc(C)c(C(=O)CCN)c1`, for which the growth inhibition in assay [1] (setting [7]) was -2%; in assay [1] (setting [8]), 5%; in assay [1] (at 50.0 µM), 3.45%; in assay [2] (setting [7]), 1%; in assay [2] (setting [8]), 1%; in assay [2] (at 50.0 µM), -10.7%. Moreover, the growth inhibition was 0% in assay [3] (setting [7]); -2% in assay [3] (setting [8]); 0.3% in assay [3] (at 50.0 µM); 6% in assay [4] (setting [7]); 2% in assay [4] (setting [8]); 84.8% (active) in assay [4] (at 50.0 µM). Besides, the growth inhibition in assay [5] (setting [7]) was 7%; in assay [5] (setting [8]) it was 8%; in assay [5] (at 50.0 µM), -5.3%; in assay [6] (setting [7]) it was 2%; in assay [6] (setting [8]) it was 6%; in assay [6] (at 50.0 µM), 3.55%.
